Data as given in PubChem BioAssay.
For part of these data: Entries with a potency or affinity are not part of this list. This is one part of the list. The source made the active and inactive calls.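 Rule for the calls, unless noted: active = at 20 µM dose, 40% or more inhibition averaged across four replicates; inactive = the rest.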

Experiments:
[1] = target: Carboxy-terminal domain RNA polymerase II polypeptide A small phosphatase 1 (Homo sapiens) (UniProt Q9GZU7); assay: Scp-1 binding by thermal shift, confirmation, orthogonal assay for Scp-1 inhibitor project, biophysical, differential scanning fluorimetry (AID 540329;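 active = substances whose mean melting-temperature shift, as a percentage of the reference inhibitor's shift, reaches about 5.3%, limit read from the data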;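 note: 0% = Tm of DMSO wells and 100% = Tm with sodium orthovanadate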); conditions: Recombinant SCP1, Sypro Orange thermal shift Tm; at 40 µM; stronger effect = higher value
[2] = PABP1 MLLE–PAM2 binding inhibitor potency, dose response, biochemical, fluorescence polarization, FITC-PAM2 peptide (AID 602259;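 active = mean IC50 at or below a set limit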); conditions: GST-MLLE/FITC-PAM2 peptide binding
[3] = Peg3 promoter reporter inhibitors, retest, confirmation, cell-based, HeLa, luciferase reporter, single concentration (AID 602417); conditions: HeLa PEG-Prom luciferase reporter, luminescence, overnight; at 20 µM; stronger effect = higher value
[4] = HIF-2a reporter inhibitor retest, confirmation, luminescence, 786-0 RCC cells (AID 651580;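 active = mean inhibition across four replicates of at least 40 percent at the single tested concentration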); conditions: HIF-2a luciferase reporter luminescence, overnight, at 18.8 µM, stronger effect = higher value
[5] = HIF-1a luciferase reporter signal reduction – MiaPaCa-2 cells, single concentration, counter-screen for HIF-2a inhibitor project, confirmation (AID 651589;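 active = mean inhibition of the reporter signal across four replicates at the single tested dose of 50% or more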); conditions: MiaPaCa-2 HIF-1a luciferase reporter, desferoxamine, overnight; at 18.8 µM; stronger effect = higher value
[6] = inhibitors of PAF-induced NF-kB signaling, retest, confirmation, cell-based, GFP fluorescence, single concentration (AID 602472; in the data active = inhibition above about 40%;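 note: stimulus PAF is a Pseudomonas aeruginosa filtrate and not platelet activating factor; plate controls were DMSO wells with stimulus for no effect and unstimulated DMSO wells for full effect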); conditions: KKLEB CF airway cells, overnight, at 5 µM, stronger effect = higher value
PEG-3 [7] = target: PEG-3 (UniProt Q6IN02); assay: Peg3 promoter luciferase inhibitors, potency, dose response, cell-based, HeLa, CREF/GAPDH counter-screen panel (AID 624167); conditions: CREF/GAPDH counter-screens; HeLa PEG-Prom luciferase reporter, overnight, run 1, dose range 1, at 100 µM (top of the series) unless noted
PEG-3 [8] = target: PEG-3 (UniProt Q6IN02); assay: as above; conditions: CREF/GAPDH counter-screens; HeLa PEG-Prom luciferase reporter, overnight, run 2, dose range 1, at 100 µM (top of the series) unless noted
Rat fibroblasts (CREF) [9] = assay: as above; conditions: CREF/GAPDH counter-screens; run 1, dose range 1, at 100 µM (top of the series)
Rat fibroblasts (CREF) [10] = assay: as above; conditions: CREF/GAPDH counter-screens; run 2, dose range 1, at 100 µM (top of the series)
[11] = inhibitors of PAF-induced NFkB signaling in CF airway cells, dose response, cell-based, uHTS hits, panel, cytotoxicity readout (AID 624344); conditions: CF bronchial epithelial cells, PAF-induced NFkB reporter inhibition, with PAF, run 1; at 79 µM (top of the series) unless noted
[12] = as above; conditions: CF bronchial epithelial cells, PAF-induced NFkB reporter inhibition, with PAF, run 2; at 79 µM (top of the series) unless noted
[13] = target: Tumor necrosis factor receptor superfamily member 10B (Homo sapiens) (UniProt O14763); assay: caspase-8 TRAIL sensitization, hit retest, confirmation, cell-based, NB7+caspase-8, with/without TRAIL, luminescence panel (AID 651596; in the data active = activity above about 50%); conditions: NB7 neuroblastoma + caspase-8, TRAIL sensitization, luminescence viability, with TRAIL, mean of runs, at 10 µM, stronger effect = higher value
[14] = as above; conditions: NB7 neuroblastoma + caspase-8, without TRAIL, luminescence viability, without TRAIL, mean of runs, at 10 µM
[15] = target: COP9 signalosome complex subunit 5 (Homo sapiens) (UniProt Q92905); assay: Csn5 deneddylation inhibitors, confirmation, biochemical, fluorescence polarization, single concentration, SCF-Nedd8OG substrate (AID 720654; in the data active = inhibition above about 50%;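 note: 0% = DMSO with enzyme and 100% = no enzyme wells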); conditions: Csn5 deneddylation of SCF-Nedd8OG, 90 min, at 16.6 µM, stronger effect = higher value
[16] = target: 72 kDa type IV collagenase (Homo sapiens) (UniProt P08253); assay: MMP-2 protease inhibition counter-screen, confirmation, counter-screen for CSN deneddylation inhibitor project, biochemical, fluorescence, single concentration (AID 720655;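 active = corrected plate-normalized z-score of 5 or more, or -5 or less, or inhibition of 15% or more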;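 note: plate controls were DMSO wells with enzyme for no effect and buffer wells lacking MMP-2 for full effect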); conditions: recombinant MMP-2, FRET substrate fluorescence, 60 min; at 16.6 µM
Prothrombin (Bos taurus) = Prothrombin (Bos taurus) (UniProt P00735); assay: bovine thrombin inhibition counter-screen, confirmation, counter-screen for CSN deneddylation inhibitor project, biochemical, fluorescence polarization, single concentration (AID 720656;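 active = inhibition at or above a set limit, with a fluorescence interference ratio between 0.5 and a set maximum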); conditions: bovine thrombin cleavage of Ub4-pepOG, at 16.6 µM, stronger effect = higher value
Prothrombin (Bos taurus), sequence (P00735 whole entry, looked up): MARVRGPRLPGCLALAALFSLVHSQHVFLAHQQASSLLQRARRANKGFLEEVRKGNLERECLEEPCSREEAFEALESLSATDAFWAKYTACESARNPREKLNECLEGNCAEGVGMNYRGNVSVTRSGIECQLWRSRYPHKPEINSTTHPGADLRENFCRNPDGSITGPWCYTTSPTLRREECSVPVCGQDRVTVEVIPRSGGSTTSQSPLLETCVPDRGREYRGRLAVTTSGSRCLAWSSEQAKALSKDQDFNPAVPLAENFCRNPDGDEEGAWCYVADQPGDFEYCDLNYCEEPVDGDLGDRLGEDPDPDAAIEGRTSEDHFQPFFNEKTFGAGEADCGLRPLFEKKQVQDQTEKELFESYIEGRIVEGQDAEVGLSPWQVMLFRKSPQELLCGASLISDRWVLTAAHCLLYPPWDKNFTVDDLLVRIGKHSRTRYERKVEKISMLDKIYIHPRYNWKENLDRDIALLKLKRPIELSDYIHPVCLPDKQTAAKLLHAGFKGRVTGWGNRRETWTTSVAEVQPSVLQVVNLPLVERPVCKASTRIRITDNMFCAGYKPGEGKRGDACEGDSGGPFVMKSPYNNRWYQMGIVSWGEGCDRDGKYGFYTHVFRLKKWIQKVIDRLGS

PEG-3, sequence (Q6IN02 whole entry, looked up): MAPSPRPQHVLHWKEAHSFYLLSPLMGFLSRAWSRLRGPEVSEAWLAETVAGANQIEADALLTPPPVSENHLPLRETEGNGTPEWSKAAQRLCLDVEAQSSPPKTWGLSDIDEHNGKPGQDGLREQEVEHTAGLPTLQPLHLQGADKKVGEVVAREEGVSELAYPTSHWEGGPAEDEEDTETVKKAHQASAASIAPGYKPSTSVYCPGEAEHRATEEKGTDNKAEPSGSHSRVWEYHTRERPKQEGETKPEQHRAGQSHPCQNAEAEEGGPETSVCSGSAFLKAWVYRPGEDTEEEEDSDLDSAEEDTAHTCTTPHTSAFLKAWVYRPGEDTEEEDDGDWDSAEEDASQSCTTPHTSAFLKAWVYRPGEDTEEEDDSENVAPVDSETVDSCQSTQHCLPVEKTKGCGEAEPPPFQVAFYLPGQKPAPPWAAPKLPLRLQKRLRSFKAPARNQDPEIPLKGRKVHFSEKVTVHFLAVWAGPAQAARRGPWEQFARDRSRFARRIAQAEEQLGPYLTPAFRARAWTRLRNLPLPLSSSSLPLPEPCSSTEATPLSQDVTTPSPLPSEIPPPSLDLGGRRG
COP9 signalosome complex subunit 5 (Homo sapiens), sequence (Q92905 whole entry, looked up, one chain of several): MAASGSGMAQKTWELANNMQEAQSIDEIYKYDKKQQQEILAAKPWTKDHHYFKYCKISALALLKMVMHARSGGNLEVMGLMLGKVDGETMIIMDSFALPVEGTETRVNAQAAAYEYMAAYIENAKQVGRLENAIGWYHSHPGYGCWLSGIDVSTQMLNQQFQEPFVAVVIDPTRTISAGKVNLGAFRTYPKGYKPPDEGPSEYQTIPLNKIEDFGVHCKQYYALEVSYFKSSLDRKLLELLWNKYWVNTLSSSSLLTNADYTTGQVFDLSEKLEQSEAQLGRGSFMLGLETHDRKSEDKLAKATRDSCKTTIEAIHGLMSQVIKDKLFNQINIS
72 kDa type IV collagenase (Homo sapiens), sequence (P08253 whole entry, looked up): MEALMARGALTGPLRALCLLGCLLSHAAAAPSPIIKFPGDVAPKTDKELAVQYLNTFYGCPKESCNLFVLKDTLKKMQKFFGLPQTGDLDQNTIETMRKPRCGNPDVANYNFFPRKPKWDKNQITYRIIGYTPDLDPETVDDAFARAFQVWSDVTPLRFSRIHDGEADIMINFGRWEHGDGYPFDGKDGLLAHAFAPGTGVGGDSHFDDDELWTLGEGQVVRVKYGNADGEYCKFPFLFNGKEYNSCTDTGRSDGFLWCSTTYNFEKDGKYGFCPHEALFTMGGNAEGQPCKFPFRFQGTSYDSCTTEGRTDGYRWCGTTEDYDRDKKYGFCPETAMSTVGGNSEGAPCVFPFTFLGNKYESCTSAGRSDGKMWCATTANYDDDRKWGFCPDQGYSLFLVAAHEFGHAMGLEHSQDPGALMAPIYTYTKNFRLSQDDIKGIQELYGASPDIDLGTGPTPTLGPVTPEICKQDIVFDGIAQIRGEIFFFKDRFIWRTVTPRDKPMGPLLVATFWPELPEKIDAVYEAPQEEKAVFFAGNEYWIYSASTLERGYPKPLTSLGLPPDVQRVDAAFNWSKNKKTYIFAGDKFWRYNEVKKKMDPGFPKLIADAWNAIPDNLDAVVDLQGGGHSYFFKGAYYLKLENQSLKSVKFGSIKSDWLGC
Tumor necrosis factor receptor superfamily member 10B (Homo sapiens), sequence (O14763 whole entry, looked up): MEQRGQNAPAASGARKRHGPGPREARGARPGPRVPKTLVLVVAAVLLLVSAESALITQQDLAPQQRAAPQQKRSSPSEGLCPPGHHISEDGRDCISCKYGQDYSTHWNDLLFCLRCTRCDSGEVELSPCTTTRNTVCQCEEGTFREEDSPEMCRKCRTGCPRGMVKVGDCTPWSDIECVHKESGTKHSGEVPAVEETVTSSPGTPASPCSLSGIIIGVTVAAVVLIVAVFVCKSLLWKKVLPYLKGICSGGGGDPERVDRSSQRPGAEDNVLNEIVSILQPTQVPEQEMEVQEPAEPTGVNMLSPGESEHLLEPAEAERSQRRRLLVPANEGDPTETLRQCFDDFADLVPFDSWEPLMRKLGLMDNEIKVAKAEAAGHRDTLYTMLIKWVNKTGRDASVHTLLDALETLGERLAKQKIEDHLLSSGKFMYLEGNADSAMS
Carboxy-terminal domain RNA polymerase II polypeptide A small phosphatase 1 (Homo sapiens), sequence (Q9GZU7 76-261 limits assumed): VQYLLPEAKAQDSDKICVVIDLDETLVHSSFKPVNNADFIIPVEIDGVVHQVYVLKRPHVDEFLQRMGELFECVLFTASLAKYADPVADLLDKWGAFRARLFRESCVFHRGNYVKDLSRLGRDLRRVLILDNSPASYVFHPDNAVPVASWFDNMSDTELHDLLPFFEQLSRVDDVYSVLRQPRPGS

SMILES: O=C(Cn1cc(/C=N/NC(=O)c2cccc(C(F)(F)F)c2)c2ccccc21)Nc1ccc(F)cc1
- thermal shift relative to vanadate control [1]: 10.6% (active)

SMILES: C[c-]1[c-](C)[c-](C)[c-](C)[c-]1C.[Fe].c1cc2nccc(N3CCCC3)[c-]2c1 (stereo unspecified)
- IC50 [2]: > 66 µM (inactive)

SMILES: O=C(NCCN1CCOCC1)c1ccc(/C=C2\Sc3ccccc3N(Cc3ccc(F)cc3)C2=O)cc1
- inhibition [3]: 42.8% (active)

SMILES: Cc1c(CCC(=O)O)c(=O)oc2c(C)c(OCc3ccccc3Cl)ccc12
- inhibition [4]: 63.3% (active)
- inhibition [5]: 46.2% (inactive)

SMILES: O=C(O)c1ccc(N/N=C/c2ccc3ncccc3c2)cc1
- inhibition [4]: 66.4% (active)
- inhibition [5]: 39.2% (inactive)

SMILES: Cc1cc2nc(-c3ccco3)c(Cc3cccc(F)c3)n2c(C)c1Br
- inhibition [6]: -41.6% (inactive)

SMILES: Cc1ccc(C(NC(=O)C2CCN(CCOc3ccc(Cl)cc3Cl)CC2)c2ccccn2)cc1 (stereo unspecified)
- inhibition [3]: 36.9% (inactive)

SMILES: Cc1ccc(Cc2c(-c3ccco3)nc3ccc(Cl)cn23)cc1
- inhibition [6]: -82.3% (inactive)

SMILES: COc1ccc(-c2ccc(CN3C(CC(C)C)C(=O)N(Cc4cn(CC5CCCCC5)nn4)CCS3(=O)=O)cc2)cn1 (stereo unspecified)
- inhibition [6]: 36.1% (inactive)

SMILES: O=C(Nc1cccc(-c2cccc(Cl)c2)c1)C1CCN(C2CCC2)CC1
- inhibition [3]: 92.8% (active)
- inhibition (PEG-3 [7]): 98%
- inhibition (PEG-3 [8]): 98.9%

SMILES: COc1cccc2c1C(=O)c1c(O)c3c(c(O)c1C2=O)CC(O)(C(C)=NNC(=O)c1ccc(Cl)c(Cl)c1)CC3OC1CC(N)C(O)C(C)O1 (stereo unspecified)
- inhibition [3]: 96.6% (active)
- inhibition (PEG-3 [7]): 102%
- inhibition (PEG-3 [8]): 101%
- inhibition (Rat fibroblasts (CREF) [9]): 99.3%
- inhibition (Rat fibroblasts (CREF) [10]): 98.6%

SMILES: CC(C)CN(C(=O)COC(=O)c1ccc2ccccc2c1)c1c(N)n(Cc2ccccc2)c(=O)[nH]c1=O
- inhibition [3]: 34.1% (inactive)

SMILES: CCn1cc(CN2CCC(C(=O)Nc3cccc(-c4cccc(Cl)c4)c3)CC2)cn1
- inhibition [3]: 94.5% (active)
- inhibition (PEG-3 [7]): 99.1%
- inhibition (PEG-3 [8]): 98.3%

SMILES: Cc1ccc(-c2nc3ccccc3[nH]2)cc1NC(=O)c1sc2ccccc2c1Cl
- inhibition [3]: -5.64% (inactive)

SMILES: COc1ccc2[nH]c(=O)c(CN(Cc3cccnc3)S(=O)(=O)c3ccccc3F)cc2c1
- inhibition [3]: 56.7% (active)
- inhibition [6]: 86.3% (active)
- inhibition [11]: 109%
- inhibition [12]: 103%

SMILES: CCCCNc1c(-c2cccc(Sc3ccc(OC)cc3)c2)nc2ccccn12
- inhibition [3]: 95.6% (active)
- inhibition (PEG-3 [7]): 94.7%
- inhibition (PEG-3 [8]): 81.9%

SMILES: Cc1ccc([C@H]2C[C@H](O)[C@@H](n3cc(COC(=O)c4ccccc4)nn3)CN2CC2CCCCC2)cc1
- inhibition [6]: -29.2% (inactive)

SMILES: CN1OC[C@@H]2CN(S(=O)(=O)c3cccc(C(F)(F)F)c3)[C@H](c3ccc(-c4cc5ccccc5o4)cc3)C[C@@H]21
- inhibition [3]: 52.7% (active)
- inhibition [4]: 46.4% (active)
- inhibition [5]: 75.2% (active)
- inhibition (PEG-3 [7]): 60%
- inhibition (PEG-3 [8]): 73.1%
- inhibition (Rat fibroblasts (CREF) [9]): 17%
- inhibition (Rat fibroblasts (CREF) [10]): 24.5%

SMILES: Cc1c(C(=O)Nc2cccc(Cl)c2)cn2c(nc3ccccc32)c1C#N
- inhibition [3]: 10.5% (inactive)

SMILES: CCCc1cc(=O)n2[nH]c(C)c(-c3ccc(Cl)cc3)c2n1
- inhibition [3]: 51.5% (active)
- inhibition (PEG-3 [7]): 94%
- inhibition (PEG-3 [8]): 88.7%

SMILES: COc1ccc(NC(=O)c2sc3nc(C)nc(N4CCN(c5ccccn5)CC4)c3c2C)c(OC)c1
- inhibition [6]: 38.6% (inactive)

SMILES: COc1ccc(CNC(=O)/C(C#N)=C/c2cccc(OC)c2OC)cc1
- inhibition [6]: 34.1% (inactive)

SMILES: O=C1OC(Oc2ccc(Br)cc2)(c2ccccc2)c2ccccc21 (stereo unspecified)
- inhibition [6]: 4.99% (inactive)

SMILES: c1ccc(C(=NNc2nc3ccccc3s2)c2ccccn2)cc1
- inhibition [3]: 61% (active)
- inhibition (PEG-3 [7]): 101%
- inhibition (PEG-3 [8]): 102%

SMILES: O=C(CSc1nc(Nc2ccccc2)nc(N2CCOCC2)n1)Nc1cc(Cl)ccc1O
- inhibition [3]: 78.8% (active)
- inhibition (PEG-3 [7]): 98.4%
- inhibition (PEG-3 [8]): 101%

SMILES: CCOc1ccc2nc(N(CCCN(C)C)C(=O)c3ccc(C(=O)c4ccccc4)cc3)sc2c1
- inhibition [3]: 97.7% (active)
- inhibition (PEG-3 [7]): 102%
- inhibition (PEG-3 [8]): 101%
- activity [13]: 87.4%
- activity [14]: 98.2%

SMILES: CC(C)CC1C(=O)N(Cc2cn(Cc3ccco3)nn2)CCS(=O)(=O)N1Cc1ccc(-c2ccc(Cl)c(Cl)c2)cc1 (stereo unspecified)
- inhibition [6]: 45.6% (active)

SMILES: O=c1[nH]c(=S)[nH]c(O)c1/C=C1\C=Nc2ccccc21
- inhibition [3]: 47.7% (active)
- inhibition (PEG-3 [7]): 73%
- inhibition (PEG-3 [8]): 100% [run 2, dose range 1, at 50 µM]

SMILES: CN(O)C(=S)c1ccccc1
- inhibition [3]: 89.1% (active)
- inhibition (PEG-3 [7]): 27%
- inhibition (PEG-3 [8]): 78.7%
- inhibition (Rat fibroblasts (CREF) [9]): 0.489%
- inhibition (Rat fibroblasts (CREF) [10]): -19.9%

SMILES: CNC(=O)c1ccsc1NC(=O)c1ccc(S(=O)(=O)N2CCc3ccccc32)cc1
- inhibition [3]: 52.4% (active)
- inhibition (PEG-3 [7]): 65%
- inhibition (PEG-3 [8]): 63.5%

SMILES: COc1ccc(OC)c(Cc2cnc3nc(N)nc(N)c3c2C)c1
- inhibition [3]: 66.8% (active)
- inhibition (PEG-3 [7]): 88.7%
- inhibition (PEG-3 [8]): 86.7%

SMILES: CSc1nc(N)c(C#N)c(-c2ccccc2Cl)c1C#N
- inhibition [3]: 70.6% (active)

SMILES: COc1ccc2c(c1)c(=Cc1ccc(N(C)C)cc1)c1cc(-c3ccccc3)[n+](C)n12
- inhibition [3]: 97.8% (active)
- inhibition [15]: 65% (active)
- inhibition [16]: 81.7% (active)
- inhibition (Prothrombin (Bos taurus)): 67.8% (active)
- inhibition (PEG-3 [7]): 102%
- inhibition (PEG-3 [8]): 102%
- inhibition (Rat fibroblasts (CREF) [9]): 99.5%
- inhibition (Rat fibroblasts (CREF) [10]): 100%
